# High-throughput results: PubChem, several laboratories
# Rows were chosen to be rich in hits. Some 0.5% of all compounds tested hit in one or more screens of this group.
# Tat export inh = inhibitors of E. coli Tat protein transport; AID 488895; inhibition, % at 10 µM; 340,000 tested, 0.036% active; E. coli MC4100 TorA-mCherry Tat export, fluorescence;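 active = mean replicate inhibition at least 50% and at least half of replicates individually reaching 50%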;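 also: exported cargo escapes ClpAP degradation while cytoplasmic cargo is degraded and loses fluorescence; 0% = median of neutral control wells and 100% = median of NaSCN control wells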
# AddAB inh = less growth of phage-infected E. coli with AddAB | E. coli expressing H. pylori AddAB, absorbance growth | inhibition, % at 11.9 µM | 330,000 tested, 0.29% active | AID 435030; in the data active = inhibition above about 12%;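 also: 0% = vehicle wells of infected cells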
# E coli growth-1 = E. coli growth inhibition | Escherichia coli growth, OD600, 23 h; hits give low values | AID 1053175 | 330,000 tested, 0.21% active | OD600 absorbance (concentration not given with the values);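 active = OD600 absorbance below the run mean of sample wells minus 3.6 SD, in any replicate, cut at about 0.56 in these data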
# E coli growth-2 = counter-screen for AddAB inhibitors: E. coli growth inhibition | E. coli V3065 growth, OD600 absorbance, 18 h | inhibition, % at 11.9 µM | 330,000 tested, 0.27% active | AID 449728;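 active = inhibition above the campaign's mean inhibition across all tested compounds plus 3 SD, cut at about 9.9% in these data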;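 also: uninfected addAB+ strain grown without phage in ampicillin broth; 0% = DMSO wells and 100% = ciprofloxacin 0.95 µg/ml wells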
# phage Ecoli inh = E. coli growth loss with phage present. growth absorbance. inhibition, % at 11.9 µM. 360,000 tested, 0.26% active. AID 651602; in the data active = inhibition above about 11%
# RecBCD conf = confirmation: growth loss of phage-infected RecBCD+ E. coli (RecBCD inhibitor screen). E. coli V66 + T4 2- phage, growth OD. AID 651982. inhibition, % at 11.9 µM. shares compounds with phage Ecoli inh. 890 tested, 45% active;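 active = mean inhibition over triplicates exceeding the hit threshold derived in the original primary screen, cut at about 11% in these data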
# Ecoli viability = inhibits E. coli viability, flagging RecBCD hits as nonselective | shares compounds with phage Ecoli inh | absorbance (OD) growth | inhibition, % at 11.9 µM | 890 tested, 29% active | AID 651983; in the data active = inhibition above about 20%;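 also: E. coli strain V66 grown with compound alone and no phage infection; 0% = bacteria with DMSO vehicle only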
# AddAB counter = growth loss of phage-infected AddAB E. coli, RecBCD counter-screen. 890 tested, 45% active. inhibition, % at 11.9 µM. shares compounds with phage Ecoli inh. E. coli expressing H. pylori AddAB + T4 phage, OD growth; gene 2 mutant T4, recBCD-deleted host. AID 651984;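 active = mean inhibition above the solvent-only control wells' mean plus 3 SD, cut at about 22% in these data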;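 also: higher means less bacterial growth from phage killing when AddAB is blocked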
# An asterisk follows results filed as active; · = no result given; ! = a repeat was not active.
SMILES,Tat export inh,AddAB inh,E coli growth-1,E coli growth-2,phage Ecoli inh,RecBCD conf,Ecoli viability,AddAB counter
CN(C)[C@@H]1C(=O)C(C(N)=O)=C(O)[C@@]2(O)C(=O)C3=C(O)c4c(O)cccc4[C@@](C)(O)C3[C@H](O)C12 (stereo partly drawn),150*!,0,·,0,98*,101*,102*,102*
COC(=O)C1=C(c2ccccc2OCc2ccccc2)CC2CCC1N2C(=O)NCc1ccc(Cl)cc1 (stereo not drawn),·,·,0.75,·,·,·,·,·
O=[N+]([O-])c1ccc(N2CCOCC2)c2cccnc12,-2,2,0.69,2,4,·,·,·
O=[N+]([O-])c1ccc(N2CCOCC2)c2c1no[n+]2[O-],·,·,·,·,17*,11,13,98*
COCCNC(=O)N1C2CCC1C(C(=O)OC)=C(c1cccc(C#N)c1)C2 (stereo not drawn),·,·,0.72,·,·,·,·,·
CCOC(=O)[C@]12Cc3c(cc(OC)c(OC)c3OC)C1N(Cc1ccccc1)C(=O)c1ccccc12 (stereo partly drawn),·,·,0.69,·,·,·,·,·
CN(C)[C@@H]1C(=O)C(C(N)=O)=C(O)[C@@]2(O)C(=O)C3=C(O)c4c(O)ccc(Cl)c4[C@@](C)(O)C3C[C@@H]12 (stereo partly drawn),150*,·,·,·,99*,101*,104*,105*
O=[N+]([O-])c1oc2ccc3ccccc3c2c1CCO,-8,·,·,·,100*,104*,105*,103*
Cc1cc2c(C(C)C)c(O)c(O)c(C=O)c2c(O)c1-c1c(C)cc2c(C(C)C)c(O)c(O)c(C=O)c2c1O,·,·,·,·,15*,5,5,7
O=c1c2ccccc2nc(/C=C/c2ccc([N+](=O)[O-])o2)n1-c1ccc(O)cc1,-4,·,0.67,·,12*,6,9,40*
CN(C)[C@@H]1C(=O)C(C(N)=O)=C(O)[C@@]2(O)C(=O)C3=C(O)c4c(O)cccc4[C@@](C)(O)[C@H]3C[C@@H]12,·,-1,·,-1,·,·,·,·
CC(Cc1ccccc1)NC(=O)CCCCC(=O)NC(C)Cc1ccccc1 (stereo not drawn),1,0,·,0,14*,-3,-2,-2
COC(=O)C1=C(c2ccc(OC)c(OC)c2)CC2CCC1N2C(=O)NCC1CC1 (stereo not drawn),·,·,0.62,·,·,·,·,·
Cc1cccc(-n2c(/C=C/c3ccc([N+](=O)[O-])o3)nc3ccccc3c2=O)c1,-4,5,0.65,3,2,·,·,·
Oc1cc(Cl)c(Cl)c(Cl)c1Cl,-9,·,·,·,13*,14*,19,17
